Molecules are shown by their SMILES. Records with an inconclusive call do not appear. A number with no mark means an inactive call. Activity calls are given as the source filed them. The call rests on the fitted dose curve; in most records, active means well fitted inhibition curve with a large enough effect; inconclusive means small, poorly fitted or top-dose-only effect; inactive means flat fitted curve, though single readings scatter.
On the % scale 0 is the no-effect control and ±100 the full control effect; potency means the concentration at half of the fitted maximal effect.

The target in this test is Voltage-gated inwardly rectifying potassium channel KCNH2 (Homo sapiens) (UniProt Q12809). Kind of test: qHTS Assay for Small Molecule Inhibitors of the Human hERG Channel Activity (AID 588834).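 Further: lower thallium flux fluorescence means stronger hERG block; nearly all actives have a fitted effect of over 50% in size.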 On activity change, negative = inhibition: top concentration of the series differs between compounds. To be noted: U2OS BacMam hERG, FluxOR thallium flux fluorescence; series mostly up to 46.1 µM; activity change, negative = inhibition: at the top concentration. Put shortly: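 U2OS cells transduced with hERG via BacMam (MOI ~100), plated 2000/well, loaded with FluxOR thallium dye, compound ~10 min, then stimulation buffer; fluorescence decrease read kinetically; AC50 from Hill fits.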
Sequence of Voltage-gated inwardly rectifying potassium channel KCNH2 (Homo sapiens) (Q12809 whole entry, looked up): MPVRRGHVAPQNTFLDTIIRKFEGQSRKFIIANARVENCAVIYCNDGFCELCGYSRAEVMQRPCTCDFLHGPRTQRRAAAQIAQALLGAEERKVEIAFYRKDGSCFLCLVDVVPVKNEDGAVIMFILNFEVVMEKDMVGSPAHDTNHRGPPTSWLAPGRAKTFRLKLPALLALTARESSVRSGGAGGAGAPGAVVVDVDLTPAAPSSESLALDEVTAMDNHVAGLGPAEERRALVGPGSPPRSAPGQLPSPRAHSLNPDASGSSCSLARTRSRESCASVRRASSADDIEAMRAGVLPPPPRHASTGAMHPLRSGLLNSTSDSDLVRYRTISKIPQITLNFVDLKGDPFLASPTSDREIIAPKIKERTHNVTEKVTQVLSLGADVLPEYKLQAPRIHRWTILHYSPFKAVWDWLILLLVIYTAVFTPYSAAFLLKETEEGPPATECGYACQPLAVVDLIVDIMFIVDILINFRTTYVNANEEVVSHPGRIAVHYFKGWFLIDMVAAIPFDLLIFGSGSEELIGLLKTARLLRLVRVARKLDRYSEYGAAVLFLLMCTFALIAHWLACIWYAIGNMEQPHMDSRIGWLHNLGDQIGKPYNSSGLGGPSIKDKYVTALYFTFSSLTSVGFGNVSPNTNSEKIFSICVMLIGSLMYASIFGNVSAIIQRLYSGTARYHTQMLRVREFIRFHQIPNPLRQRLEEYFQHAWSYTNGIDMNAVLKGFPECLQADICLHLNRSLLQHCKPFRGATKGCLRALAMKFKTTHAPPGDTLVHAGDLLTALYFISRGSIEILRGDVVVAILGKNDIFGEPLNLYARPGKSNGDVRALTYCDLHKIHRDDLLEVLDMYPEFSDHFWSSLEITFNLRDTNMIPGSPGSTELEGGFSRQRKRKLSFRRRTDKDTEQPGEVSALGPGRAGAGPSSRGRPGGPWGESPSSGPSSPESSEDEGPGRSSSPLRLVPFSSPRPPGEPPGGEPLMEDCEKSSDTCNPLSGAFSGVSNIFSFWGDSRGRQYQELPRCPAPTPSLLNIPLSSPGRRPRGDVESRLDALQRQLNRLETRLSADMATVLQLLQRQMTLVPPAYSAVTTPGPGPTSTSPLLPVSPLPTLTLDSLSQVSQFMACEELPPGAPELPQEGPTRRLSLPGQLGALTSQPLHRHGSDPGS
As for `COC(=O)c1cncn1C(C)c1ccccc1` (stereo unspecified), the “activity change, negative = inhibition” value was 24.1%. Regarding `NCCc1c[nH]c2ccccc12`, the “activity change, negative = inhibition” value was -17.9%.

For `CN1C2CCC1CC(OC(=O)c1cc(Cl)cc(Cl)c1)C2` (stereo unspecified), the Potency is 3.55 µM (active). On the same count and under the same terms, then `CC(C)NC(C)Cc1ccc(I)cc1` (stereo unspecified), with 8.91 µM (active).

As for `C[C@@H]1O[C@H](C[N+](C)(C)C)C[C@H]1O`, the “activity change, negative = inhibition” value is -1.44%.

Consider `CCCCc1ccc(C(=O)O)nc1`, for which the “activity change, negative = inhibition” value is -41.8%. On the same count and under the same terms, then `CC(=O)NCCc1c[nH]c2ccccc12`, with 16.2%; and `NC(CCP(=O)(O)O)C(=O)O` (stereo unspecified), with 5.47%. Take `CC(Cc1ccc(O)cc1)NCC(O)c1cc(O)cc(O)c1` (stereo unspecified): the Potency result was “inactive”. Turning to `C[C@@H](N)Cc1cnc[nH]1`, the “activity change, negative = inhibition” value was 12.3%.

`C[C@]12CCC3C(CC[C@H]4C[C@H](O)CC[C@]34C)C1CC[C@@H]2C(=O)CO` (stereo partly specified): the “activity change, negative = inhibition” value was 14.7%. Turning to `CCCN(CCC)C1CCc2ccc(O)cc2C1` (stereo unspecified), the Potency was 2.24 µM (active). Same read-out and setting: the figure for `CC(C)Oc1cccnc1N(C)C1CCN(Cc2ccccc2)CC1` is 6.31 µM (active). Regarding `c1ccc(CCCN2CCN(CCOC(c3ccccc3)c3ccccc3)CC2)cc1`, the Potency is 0.501 µM (active). With `CN[C@@H](C)[C@H](O)c1ccccc1`, the “activity change, negative = inhibition” value was 17.9%. As for `C[N+]1(C)C2CCC1CC(OC(=O)C(CO)c1ccccc1)C2` (stereo unspecified), the Potency result is “inactive”.

Take `CC[N+]1(CCOC(=O)C(O)(c2ccccc2)c2ccccc2)CCCCC1`: the “activity change, negative = inhibition” value was 12.2%. In the case of `C[C@]12N[C@H](Cc3ccccc31)c1ccccc12`, the Potency entry is “inactive”. `COc1cc(C(O)CN)ccc1O` (stereo unspecified): the “activity change, negative = inhibition” value is 5.74%. Turning to `C[N+](C)(C)CC(=O)O`, the Potency entry is “inactive”. Same read-out and setting: the entry for `CC[C@@H]1C(=O)OC[C@@H]1Cc1cncn1C` is “inactive”. In the case of `NC(=NCCC[C@H](N)C(=O)O)N[N+](=O)[O-]`, the “activity change, negative = inhibition” value was 10.4%.

Take `NCCc1c[nH]c2ccc(O)cc12`: the “activity change, negative = inhibition” value is -9.9%. Turning to `CCCN1CCO[C@@H]2c3cc(O)ccc3OC[C@H]21`, the Potency result is “inactive”. Take `O=C(O)Cc1cnc[nH]1`: the “activity change, negative = inhibition” value is 10.9%.

With `NC(=O)CN1CC(O)CC1=O` (stereo unspecified), the “activity change, negative = inhibition” value was 10.6%. In the case of `CC(=O)[C@H]1CCC2C3CC[C@H]4C[C@H](O)CC[C@]4(C)C3CC[C@@]21C` (stereo partly specified), the “activity change, negative = inhibition” value is 0%. For the compound `Cc1nc(-c2ccc(-c3ccc(C(=O)N4CCc5cc6c(cc54)C4(CCN(C)CC4)CO6)cc3)c(C)c2)no1`, the Potency is 7.94 µM (active). As for `NC(N)=NOCCC(N)C(=O)O` (stereo unspecified), the “activity change, negative = inhibition” value was 9.86%.

`c1ccc2sc(C3(N4CCCCC4)CCCCC3)cc2c1`: the Potency was 2.82 µM (active). Take `NC1=NC(=O)N2CC12` (stereo unspecified): the “activity change, negative = inhibition” value is -3.55%. As for `NC1CC1c1ccccc1` (stereo unspecified), the “activity change, negative = inhibition” value was -12.9%. For `Clc1ccc(C(c2ccc(Cl)cc2)n2cc[n+](CC(OCc3ccc(Cl)cc3Cl)c3ccc(Cl)cc3Cl)c2)cc1` (stereo unspecified), the Potency was 11.2 µM (active).

As for `O=[N+]([O-])c1ccc([As](=O)(O)O)cc1`, the “activity change, negative = inhibition” value is 6.85%. Still for that read-out and setting: then `O=C1CCCN1CC#CCN1CCCC1`, with -2.36%.

With `CCCN1CCC[C@H](c2cccc(O)c2)C1`, the “activity change, negative = inhibition” value was 3.52%.

These data come from PubChem BioAssay (NCATS).
